ELG1 repair inh: ELG1-dependent DNA repair inhibition; hit rate 2.3% among 330,000; Potency, µM (highest dose often 46.1 µM), for the others: top-dose activity change, negative = inhibition, most hits filed as inhibitors; HEK293T ELG1-luciferase reporter, luminescence, 16 h; DNA damage induced by 5-fluorouridine; AID 504467; further: potency means the concentration at half of the fitted maximal effect; on the % scale 0 is the no-effect control and ±100 the full control effect; nearly all actives have a fitted effect of over 55% in size
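HEK293T cells expressing luciferase-tagged ELG1 (2,000/well) received 5-Fluorouridine plus compound or DMSO for 16 hr at 37 °C. Luciferase was read by ONE-Glo luminescence after 30 min at room temperature.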
Nrf2 ARE act: activates Nrf2 signaling. hit rate 0.31% among 410,000. AID 624171. Potency, µM (highest dose often 46.1 µM), without a hit: at the top dose activation, hits mostly activators. AREc32 ARE-luciferase reporter (MCF7-derived line), luminescence, 24 h; further: potency means the concentration at half of the fitted maximal effect; % of control where 0% means no effect; nearly all actives have a fitted effect of over 65% in size
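ARE activation measured as luciferase luminescence (Steady-Glo, 30 min RT) in AREc32_Fluc cells after 24 hr compound exposure at 37 deg C, 5% CO2; cells seeded overnight at 1000/well in OPTI-MEM, 5% FBS.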
Nrf2 inh: blocks Nrf2 signaling | hit rate 2.1% among 360,000 | Potency, µM (doses to about 46 µM), without a hit: at the highest dose activity change, negative = inhibition, most hits filed as inhibitors | A549 ARE-Fluc reporter, luciferase luminescence, 18-24 h | AID 504444; further: potency means the concentration at half of the fitted maximal effect; on the % scale 0 is the no-effect control and ±100 the full control effect; nearly all actives have a fitted effect of over 60% in size
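Quantitative HTS in A549 cells stably bearing an antioxidant response element-firefly luciferase construct. Inhibition of Nrf2-driven transcription was scored by luminescence after 18-24 h of compound exposure at 37 °C.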
A549 viability: kills or reduces viability of A549 cells in Nrf2 counter-screen; A549 ARE-Fluc cells, CellTiter-Fluor viability, 18-24 h; Potency, µM (doses to about 46 µM), inactives show at the top dose activity change, negative = cytotoxicity, hits mostly inhibitors; hit rate 0.16% among 390,000; AID 504648; further: potency means the concentration at half of the fitted maximal effect; on the % scale 0 is the no-effect control and ±100 the full control effect
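A549 ARE-Fluc cells in 5% FBS OPTI-MEM, 5000 cells/well, rested 2 h then exposed to compounds in concentration-response for 18-24 h at 37 °C. Viability by CellTiter-Fluor fluorescence (Ex 405/Em 525) after 30 min; luciferase luminescence (BugLite, 15 min, RT) read afterwards.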
IDH1 R132H inh: blocks human mutant IDH1 R132H enzyme. hit rate 0.093% among 390,000. IDH1-R132H enzyme, NADPH consumption, diaphorase/resazurin fluorescence. Potency, µM (top dose mostly 76.6 µM), for the others: top-dose activity change, negative = inhibition, most hits filed as inhibitors; further: potency means the concentration at half of the fitted maximal effect; on the % scale 0 is the no-effect control and ±100 the full control effect; nearly all actives have a fitted effect of over 65% in size
Target sequence (O75874 whole entry R132H, stated change not applied): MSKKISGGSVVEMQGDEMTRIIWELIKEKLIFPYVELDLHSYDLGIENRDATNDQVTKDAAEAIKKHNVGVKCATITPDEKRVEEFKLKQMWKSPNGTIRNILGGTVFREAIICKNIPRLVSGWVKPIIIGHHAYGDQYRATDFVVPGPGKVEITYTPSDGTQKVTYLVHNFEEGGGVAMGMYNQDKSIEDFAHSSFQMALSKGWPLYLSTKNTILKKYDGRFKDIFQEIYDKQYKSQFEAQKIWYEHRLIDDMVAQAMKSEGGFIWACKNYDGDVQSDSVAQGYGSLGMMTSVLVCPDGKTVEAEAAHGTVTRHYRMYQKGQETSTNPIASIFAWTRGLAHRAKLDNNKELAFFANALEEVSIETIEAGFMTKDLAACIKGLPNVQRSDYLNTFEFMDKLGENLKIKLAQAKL
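IDH1-R132H (0.5 ug/mL dispensed) in pH 7.5 Tris buffer was preincubated 30 min with compound, then given a substrate mix of 0.016 mM NADPH and 2 mM alpha-KG for 80 min at room temperature; remaining NADPH was read by diaphorase/resazurin fluorescence.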
Resorufin autofl: autofluorescence interference, mutant IDH1 hit counter-screen | shares compounds with IDH1 R132H inh | Resorufin detection reagent fluorescence interference, cell-free | inhibition of signal, % at 51.2 µM | 750 tested, under 10 active | AID 623980;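 further: 0% = wells with normal resorufin and full inhibition = wells lacking resorufin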
WT IDH1 inh: inhibits human wild-type IDH1, mutant selectivity check; hit rate 9% among 750; WT IDH1 enzyme, NADPH diaphorase/resazurin fluorescence; shares compounds with IDH1 R132H inh; Potency, µM (highest dose often 115 µM), for the others: top-dose activity change, negative = inhibition, usual class: inhibitors;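 further: potency means the concentration at half of the fitted maximal effect; 0% = full WT IDH1 enzyme control and full inhibition = no enzyme wells; nearly all actives have a fitted effect of over 55% in size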
Target sequence (O75874 whole entry, looked up): as the sequence (O75874 whole entry R132H, stated change not applied) above, with H132R counted along it
mIDH1 confirm: confirmation of human mutant IDH1 inhibitors; shares compounds with IDH1 R132H inh; IDH1 R132H enzyme, NADPH diaphorase/resazurin fluorescence; Potency, µM (highest dose often 76.6 µM), for the others: at the highest dose activity change, negative = inhibition, most hits filed as inhibitors; hit rate 83% among 750; AID 624002; further: potency means the concentration at half of the fitted maximal effect; nearly all actives have a fitted effect of over 50% in size
* marks the source's active call; other numbers are inactive results; ? = inconclusive; nt = not tested or not shown; [ ] = remark or other dose. In the library only some 3.8% were active in any assay of this set; here they are far more common. The call rests on the fitted dose curve; in most records, active means well fitted curve in the direction sought with a large enough effect; inconclusive means small, poorly fitted or top-dose-only effect, or another doubt; inactive means no such curve, though single readings can be large; an effect the other way counts as inactive or inconclusive.

SMILES | ELG1 repair inh | Nrf2 ARE act | Nrf2 inh | A549 viability | IDH1 R132H inh | Resorufin autofl | WT IDH1 inh | mIDH1 confirm
CC(=O)NCCNc1nc2cc(-c3cnn(CCC(C)C)c3)sc2c(=O)n1C | nt | 0%[9.22 µM] | nt | nt | nt | nt | nt | nt
NC1CCN(c2c(F)cc3c(=O)c(C(=O)O)cn(C4CC4)c3c2Cl)C1 (stereo not drawn) | -5% | 1% | 21% | 7% | 1% | nt | nt | nt
CCOC(=O)c1c(NC(=O)COC(=O)c2ccccc2NC)sc(C(=O)N(C)C)c1C | 18µM* | 2% | ? | -7% | 12µM* | -4 | 10% | 4.5µM*
O=C(O)c1ccccc1NS(=O)(=O)c1ccc(N/N=C/c2cccc(O)c2O)c([N+](=O)[O-])c1 | nt | 1% | 5% | -23% | 41µM* | 8 | ? | 14µM*
CC(C)(C)n1nnnc1C(c1ccccc1)N1CCCN(Cc2ccc(F)cc2)CC1 (stereo not drawn) | nt | 0% | nt | nt | nt | nt | nt | nt
CC(C)C(=O)Nc1nnc(S(=O)(=O)N(C)Cc2ccc(F)cc2)s1 | nt | 0% | -5% | 1% | 12% | nt | nt | nt
NC(=O)NC(=O)C(c1ccccc1)N1CCN(S(=O)(=O)Cc2ccccc2)CC1 (stereo not drawn) | 12% | 0% | -8% | -2% | -2% | nt | nt | nt
Cc1ccc2[nH]c(=O)c3cc(C(=O)N(C)c4ccc(C)c(C)c4)sc3c2c1 | ? | -1% | -27% | -8% | 52µM* | 0 | -12% | 16µM*
O=C(O)c1cccc(S(=O)(=O)N2CCN(C(c3ccccc3)c3ccccc3)CC2)c1 | 1% | 0% | -8% | 3% | ? | 7 | 5% | 32µM*
Cc1ccc(OCCn2c(NC(=O)c3ccco3)nc3ccccc32)cc1 | -22% | 4% | -25% | -12% | 2% | nt | nt | nt
COc1ccc(N(C(=O)c2snc(C(N)=O)c2N)C(C(=O)NC2CCCCC2)c2ccc(C)o2)cc1 (stereo not drawn) | -1% | 0% | ? | ? | ? | 2 | 2% | ?
CSc1nn(Cc2ccc(C)cc2)c(N)c1S(=O)(=O)c1ccccc1 | nt | 1% | 16µM* | -1% | 32µM* | 2 | -2% | 10µM*
c1ccc(N(c2ccccc2)c2nc(N3CCCC3)nc(-n3ccnc3)n2)cc1 | ? | -1% | 23µM* | ? | 9.3µM* | -2 | -1% | 6.3µM*
Cc1ccccc1N=C1c2cc([N+](=O)[O-])ccc2-c2ncccc21 | 3% | 8% | 8% | 0% | ? | -2 | 0% | 22µM*
CN(c1ccccc1)c1ccc(/C=C/[N+](=O)[O-])cc1 | ? | 0% | -4% | ? | 29µM* | 2 | 71µM* | 22µM*
Cc1cc(C)c2nc(SCC(=O)N3CC(=O)Nc4ccccc43)c(C#N)cc2c1 | ? | 3% | 6% | -1% | 3% | nt | nt | nt
COC(=O)c1sc2cccc(F)c2c1S(=O)(=O)N1CCN(c2ccc(F)cc2)CC1 | nt | 6% | ? | 0% | 4% | nt | nt | nt
O=S(=O)(NCc1ccc(Cl)cc1)c1ccc2[nH]c3c(c2c1)CCCC3 | nt | 0% | ? | -4% | -3% | nt | nt | nt
O=C(Oc1ccc2c(c1)O/C(=C\c1ccncc1)C2=O)c1ccccc1 | ? | 10%[9.22 µM] | -5% | 12% | 52µM* | 3 | 1% | 35µM*
Cc1nnsc1NC(=O)OCc1ccc(C(C)(C)C)cc1 | -2% | 1% | 10µM* | -14% | ? | 3 | 2% | -3%
Nc1cccc(S(=O)(=O)N2CCN(S(=O)(=O)c3c(F)cccc3F)CC2)c1 | nt | nt | 3% | -3% | nt | nt | nt | nt
CCCCCC(=O)Nc1nc(C)c(-c2csc(Nc3cc(Cl)ccc3OC)n2)s1 | -6% | 7% | 5% | 2% | -17% | nt | nt | nt
Cc1cccc(-c2c3c(=O)n(C)c(=O)n(C)c3cn2-c2cc(N)c(Cl)cc2Cl)c1 | nt | 0% | ? | -15% | 35µM* | -2 | -21% | ?
O=C(c1ccc(Cl)c(S(=O)(=O)N2CCCCC2)c1)N1CCCCC1 | -9% | 0% | 16% | -1% | -2% | nt | nt | nt
CC(/C=C1\SC(=S)N(c2ccc(C(=O)O)cc2)C1=O)=C\c1ccccc1 | -6% | -1% | 3% | -7% | 23µM* | -4 | 45µM* | 50µM*
SMILES | ELG1 repair inh | Nrf2 ARE act | Nrf2 inh | A549 viability | IDH1 R132H inh | Resorufin autofl | WT IDH1 inh | mIDH1 confirm
CCC(=O)N(CCC(Cc1ccccc1)c1ccc2c(c1)OCO2)Cc1ccccc1F (stereo not drawn) | ? | 8% | ? | 1% | ? | -5 | 8% | 14µM*
Cc1ccc(-c2cc3c(n2-c2ccc(C(=O)O)cc2)CCCC3=O)cc1 | ? | 0%[9.22 µM] | -23% | -1% | ? | -1 | -3% | 35µM*
CCN(C(=O)c1cc2c(=O)[nH]c3ccc(C)cc3c2s1)c1cccc(C)c1 | -7% | 0% | ? | -9% | 21µM* | -3 | 10% | 22µM*
Cc1c(C)n(CCc2ccccc2)c2ncnc(NN)c12 | ? | 2% | 0% | 0% | -12% | nt | nt | nt
CC(CNC(=O)c1ccc2c(c1)nc1n2CCCCC1)c1ccccc1 (stereo not drawn) | nt | 0% | nt | -7% | 24% | nt | nt | nt
Cc1ccc(NC(=O)c2cc(NC(=O)CCC(=O)O)ccc2N2CCCCC2)cc1 | ? | -1% | 10% | 0% | 8% | nt | nt | nt
CCCCOc1ccc(C2=NC(c3ccccc3)=Nc3ccc(OC)cc3N2)cc1 | nt | 4% | -1% | -10% | nt | nt | nt | nt
Cc1ccccc1OCC(=O)NCC(C)NC(=O)COc1ccccc1C (stereo not drawn) | nt | nt | -22% | 0% | nt | nt | nt | nt
COc1ccc2c(c1)cc1c(=O)n(CC(=O)NC3CCCCC3)nc(C)n12 | nt | 0% | -1% | 0% | -13% | nt | nt | nt
N#CN1CCC(NC(=O)c2ccc(C(F)(F)F)cc2)CC1 | nt | nt | 10% | -3% | nt | nt | nt | nt

Screens deposited in PubChem by National Center for Advancing Translational Sciences (NCATS).
